Cl transport mod: modulators of human KCC2 chloride dependent transport. Q9H2X9. KCC2 cells, thallium flux FluoZin-2 fluorescence. B-score of Tl+ flux slope (higher = more flux/activation; lower = inhibition) at 10 µM. 190,000 compounds, 2.2% hits. AID 1456;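 active = thallium flux slope and its plate-corrected score both differing from the plate sample mean at a set confidence after two filtering rounds, in either direction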;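 note: slope of fluorescence scaled to starting intensity during 10 to 20 s after thallium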
WT yeast gro inh: growth inhibition of WT yeast, mitochondrial fusion screen; mitochondrial fusion phenotypic screen, WT strain; inhibition, % at 10 µM; 190,000 compounds, 2.1% hits; in the data active = inhibition above about 58%; tested in S. cerevisiae
Insulin prom inh: TRM-6 insulin promoter activity inhibition; TRM-6 cells (human fetal islet line), insulin promoter-eGFP reporter, imaging; reporter expression induced with tamoxifen; inhibition, % at 2 µM; 130,000 compounds, 0.9% hits;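 active = inhibition above the mean plus 3 SD, with well images judged a real hit on visual review, cut at about 60% in these data, passing the limit was not always enough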
Lmaj promast: inhibitors of Leishmania major promastigote growth; Leishmania major promastigotes, resazurin fluorescence viability; AID 1063; 200,000 compounds, 9% hits; inhibition, % at 10 µM; in the data active = inhibition above about 50%;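 note: promastigotes grown with compound for 44 hours at 28 °C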
ROMK primary: human ROMK K+ channel modulation, primary screen | Tet-inducible ROMK, thallium flux fluorescence; actives lie on both sides | B-score at 10 µM | 130,000 compounds, 2% hits | AID 1918;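 active = signal ratio slope over the read window, or its plate-corrected B-score, at least 3 SD from the plate mean, either direction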;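 note: B-score of the F/F0 ratio slope over 7 to 12 s after thallium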
Target sequence (P48048 whole entry, looked up): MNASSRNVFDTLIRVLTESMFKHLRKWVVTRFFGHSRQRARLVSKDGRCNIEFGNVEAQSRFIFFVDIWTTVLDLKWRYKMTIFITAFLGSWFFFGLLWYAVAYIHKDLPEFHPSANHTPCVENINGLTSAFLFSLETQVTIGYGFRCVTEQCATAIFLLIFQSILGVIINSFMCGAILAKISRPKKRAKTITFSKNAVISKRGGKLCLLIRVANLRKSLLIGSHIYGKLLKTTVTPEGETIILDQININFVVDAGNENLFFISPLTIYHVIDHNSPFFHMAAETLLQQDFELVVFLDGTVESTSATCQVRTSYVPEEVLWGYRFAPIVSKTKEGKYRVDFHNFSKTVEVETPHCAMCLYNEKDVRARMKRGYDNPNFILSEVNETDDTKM
Ins promoter up: MIN6 insulin promoter up-regulation. MIN6 insulin promoter-GFP reporter, high-content imaging; stronger effect = higher value. z-score at 5 µM. 190,000 compounds, 0.3% hits;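 active = z-score above 3 at 5 µM with at least 500 cells counted in the well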
Numbers stand for hits; i = inactive; ? = inconclusive; nt = no result shown. This is a sample that favours compounds with a hit; in the whole collection about 12% have one here.

SMILES	Cl transport mod	WT yeast gro inh	Insulin prom inh	Lmaj promast	ROMK primary	Ins promoter up
COc1ccc(S(=O)(=O)c2cnc3ccccc3n2)cc1	i	i	i	i	nt	i
Cc1ccc(N(C(=O)Cn2nnc(-c3cccs3)n2)C(C(=O)NC2CCCC2)c2ccncc2)cc1 (stereo not drawn)	nt	i	i	i	nt	nt
O=C(Nc1ccc(O)cc1C(=O)O)c1cccc(Br)c1	i	i	nt	i	nt	i
Cc1cccc(N2CCN(C(=O)Cn3c(=O)[nH]c4ccsc4c3=O)CC2C)c1 (stereo not drawn)	i	i	i	i	i	i
CCOC(=O)c1ccccc1NC(=O)c1c(O)c2ccccc2n(CC)c1=O	i	i	i	i	nt	i
Cc1cc(C)c(NC(=O)Cn2cnc3c(oc4ccccc43)c2=O)c(C)c1	i	i	i	i	i	i
Cc1ccc(S(=O)(=O)N(C)c2ccc(OCC(=O)Nc3nc4ccccc4s3)cc2)cc1	i	i	i	98	i	i
COc1ccccc1/C=C/C(=O)NC(=S)Nc1ccc(S(=O)(=O)N(C)c2ccccc2)cc1	i	i	i	62	nt	nt
CC1CCCN(CCCOc2ccc(Cl)cc2Br)C1 (stereo not drawn)	i	i	i	98	i	i
c1ccc(-n2c(-c3ccco3)nnc2-c2ccco2)cc1	nt	i	i	i	i	nt
Cc1cc(Br)ccc1OCCn1ccnc1	i	i	i	72	i	i
O=C(NNC(=O)c1cccnc1SCc1cccc([N+](=O)[O-])c1)c1ccccn1	6.86	i	i	98.5	i	i
COc1cccc(/C=N/NC(=O)CSc2ccccc2C)c1O	i	i	i	98	i	i
O=C(/C=C/NNC(=O)c1ccc(Cl)cc1)c1ccccc1	i	i	nt	i	i	i
COC(=O)c1ccccc1NC(=O)CSc1nccc(C)n1	i	i	i	i	i	i
O=C(NCCCN1CCN(CCCNC(=O)c2ccc(F)cc2)CC1)c1ccc(F)cc1	i	i	i	i	nt	nt
CCOc1cc(CNCc2ccncc2)cc(Br)c1OCc1ccccc1F	i	i	nt	92	nt	?
COc1ccc(C(=O)N2CCCC(c3nc(-c4cccs4)no3)C2)cc1OC (stereo not drawn)	i	nt	i	i	i	i
COc1cc(Nc2ccccc2Cl)c([N+](=O)[O-])nc1[N+](=O)[O-]	i	i	i	83	i	i
O=C(COC(=O)c1ccco1)Nc1nc2ccccc2s1	nt	i	nt	i	i	i
CSc1ccc(C(=S)N2CCN(CCO)CC2)cc1	i	i	i	74.7	i	i
Cc1ccc(NC(=S)NCC2CCN(C(C)c3ccccc3)C2)cc1 (stereo not drawn)	i	i	nt	78	i	i
COCCCN(C(=S)Nc1cccc(Cl)c1)C(C)c1ccncc1 (stereo not drawn)	i	i	i	63	i	i
COc1ccc(S(=O)(=O)N(C)CC(=O)NC2CCCC2)cc1Cl	nt	i	i	i	i	i
COc1ccc(/C=N/NC(=O)c2nc(-c3ccccc3)n(-c3ccccc3)n2)c(O)c1	i	i	i	99.3	nt	i
SMILES	Cl transport mod	WT yeast gro inh	Insulin prom inh	Lmaj promast	ROMK primary	Ins promoter up
COc1ccccc1N(CC(=O)NC1CCCCC1)S(=O)(=O)c1cccs1	i	nt	nt	nt	nt	i
Cc1cc(N/N=C/c2ccc(F)cc2)nc(NCc2ccccc2)n1	i	nt	nt	nt	nt	i
O=C(CC(c1ccccc1)c1ccco1)N1CCOCC1 (stereo not drawn)	i	i	i	i	i	nt
O=C(c1cc(-c2ccccn2)nc2c(Cl)cccc12)N1CCN(C(=O)C2CCCO2)CC1 (stereo not drawn)	i	i	i	i	nt	i
CCOc1cc(CNc2ccc(OC)cc2)cc(Br)c1OCC(=O)NC(C)(C)C	nt	i	nt	100	nt	i
S=C1NCCc2ccc(Cl)cc2C1c1ccccc1 (stereo not drawn)	i	71	i	i	nt	nt
Cc1cccc(CSc2nnc(-c3cccs3)n2Cc2ccco2)c1	i	i	i	90	nt	i
C=CCn1c(SCC(=O)N2CCN(c3ccccc3)CC2)nnc1-c1ccco1	nt	i	77	i	nt	i
CCCc1cc(=O)oc2c(C)c(OCC(=O)c3ccc(N4CCCC4)cc3)ccc12	nt	i	nt	i	nt	i
NC(=O)C1CCN(C(=O)c2ccc(Oc3cc(Cl)cc(Cl)c3)o2)CC1	i	nt	nt	nt	nt	i
Cc1[nH]n2c(=O)cc(C(C)(C)C)nc2c1-c1ccccc1	nt	i	i	99.3	i	i
CCCCCCOc1ccc(/C=c2\s/c(=C(/C#N)C(=O)NCc3ccco3)n(-c3ccccc3)c2=O)cc1	i	i	i	i	i	i
CCOC(=O)N1CCN(Cc2nc(-c3cccc(C)c3)no2)CC1	nt	i	i	i	i	i
CCOc1cccc(CNCCO)c1OCc1ccc(Cl)cc1Cl	i	i	nt	i	nt	i
C#Cc1ccc([C@H]2C=C(C(=O)N3CCN(Cc4ccc5c(c4)OCO5)CC3)O[C@@H](OCC)[C@@H]2CCCO)cc1	i	i	nt	i	nt	i
O=C(Nc1cccc(C(F)(F)F)c1)N1CCN(C(=O)Nc2cccc(C(F)(F)F)c2)CC1	i	i	i	i	i	i
CCOCCCNCc1ccc(OC)c(OC)c1	i	i	nt	79.9	nt	i
Cc1ccccc1OCc1nnc(SCC(=O)NCc2ccccc2)n1C	i	i	i	i	nt	i
Cc1cc(C)c(OCCCON2C(=O)CCC2=O)c(Br)c1	i	i	nt	i	i	i
COc1ccc(CCNC(=O)CSc2nc(N)c3c(C)c(C)oc3n2)cc1OC	i	i	i	i	nt	i
CCN(CC)S(=O)(=O)c1cccc(NC(=O)c2ccc(Br)cc2)c1	i	69.9	nt	i	i	i
CC1=NN(C(=O)c2ccco2)C(O)(c2ccccc2)C1 (stereo not drawn)	i	nt	nt	nt	i	i
O=C1Nc2ccccc2C12OCC1(CO2)COC2(OC1)C(=O)Nc1ccccc12 (stereo not drawn)	i	i	i	91	i	i
CCNc1nc(Cl)nc(NCCOc2ccc(C)cc2)n1	i	i	i	i	nt	i
COc1ccc(-n2c(COc3ccccc3)nnc2SCc2ccc(C#N)cc2)cc1	nt	i	i	100	i	nt
SMILES	Cl transport mod	WT yeast gro inh	Insulin prom inh	Lmaj promast	ROMK primary	Ins promoter up
Cc1cccc(OCCn2c(=O)n(C)c3ccccc32)c1	i	i	nt	i	nt	i
Cc1ccc2nc(N(CCCN(C)C)C(=O)c3ccc4c(c3)CCCC4)sc2c1	i	i	nt	99	i	i
Cc1ccc2c(c1)c1c(n2CC(O)CNC(C)(C)C)CCCC1 (stereo not drawn)	i	i	nt	82	nt	i
O=C(Cn1ccc([N+](=O)[O-])n1)N1CCCCC1	i	i	nt	i	i	i
CCc1ccc2oc(=O)cc(CN(C)Cc3ccccc3)c2c1	i	i	i	i	-3.1	i
C=C(C)Cc1c(C)nc(-c2ccccc2)[nH]c1=O	nt	i	i	i	nt	nt
CCC(C)(C)n1nnnc1C(c1ccc(C)cc1)N1CCN(Cc2cccnc2)CC1 (stereo not drawn)	i	i	nt	i	nt	i
O=C(Nc1nc2ccc(SC(F)F)cc2s1)c1ccc(NS(=O)(=O)c2ccc(F)c(F)c2)cc1	i	i	i	69	nt	i
Cc1nn(-c2ccccc2)c(C)c1/C=N/NC(=O)c1cc(-c2cccc3ccccc23)n[nH]1	i	i	nt	i	nt	i
